Measured values: PubChem BioAssay (NCI)
About 83,000 compounds went through this panel and 20% of them were active in at least one assay; those are over-represented in the sample as a whole.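 How to read the values: 0–100, growth inhibition (40 = 60% inhibited); 0, no net growth; -100 to 0, cell death (-40 = 40% of starting cells died; -100 = all dead).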 Activity calls are given as the source filed them. The calls were made as follows: active = growth percent below 10; inactive = the rest.

Tests used:
Assay in all cases: NCI-60 one-dose screen, 48 h (100 = growth as untreated, 0 = no growth, -100 = all killed)
HCT-15 colon = conditions: 10 µM unless noted
HT29 colon = conditions: 10 µM unless noted
SNB-19 CNS = conditions: 10 µM unless noted
U251 CNS = conditions: 10 µM unless noted
SK-MEL-5 melanoma = conditions: 10 µM unless noted
UACC-62 melanoma = conditions: 10 µM unless noted
LOX IMVI melanoma = conditions: 10 µM unless noted
SK-MEL-28 melanoma = conditions: 10 µM unless noted
SK-MEL-2 melanoma = conditions: 10 µM unless noted
EKVX NSCLC = conditions: 10 µM unless noted
SN12C renal = conditions: 10 µM unless noted
UO-31 renal = conditions: 10 µM unless noted
TK-10 renal = conditions: 10 µM unless noted
ACHN renal = conditions: 10 µM unless noted
CAKI-1 renal = conditions: 10 µM
A498 renal = conditions: 10 µM unless noted
CCRF-CEM leukemia = conditions: 10 µM unless noted
MOLT-4 leukemia = conditions: 10 µM unless noted
PC-3 prostate = conditions: 10 µM unless noted

Measured: growth

O=C(COc1ccc(/C=C2\SC(=O)NC2=O)cc1)Nc1ccc(C(=O)/C=C/c2cc3ccccc3nc2Cl)cc1
active: HT29 colon 4.19%
inactive: HCT-15 colon 76.8% | SNB-19 CNS 82% | U251 CNS 69% | SK-MEL-5 melanoma 33.5% | UACC-62 melanoma 70.6% | LOX IMVI melanoma 47.8% | SK-MEL-28 melanoma 99.2% | SK-MEL-2 melanoma 91% | EKVX NSCLC 73.1% | SN12C renal 87.5% | UO-31 renal 57.6% | TK-10 renal 89.8% | ACHN renal 85.1% | CAKI-1 renal 59.2% | A498 renal 80.7% | CCRF-CEM leukemia 35.4% | MOLT-4 leukemia 42.8%

Oc1ccccc1-c1nnc(SCc2ccc(O)c3ncccc23)n1-c1ccccc1
inactive: HCT-15 colon 17.6% | HT29 colon 14.6% | SNB-19 CNS 16.5% | U251 CNS 11.5% | PC-3 prostate 20.5% | SK-MEL-28 melanoma 14.8% | SN12C renal 14.5% | TK-10 renal 18.9% | CAKI-1 renal 11.3% | MOLT-4 leukemia 18%
active: SK-MEL-5 melanoma -60.3% | UACC-62 melanoma -8.29% | LOX IMVI melanoma 3.79% | EKVX NSCLC -0.459% | UO-31 renal -9.38% | ACHN renal 8.88% | A498 renal -6.54% | CCRF-CEM leukemia 7.6%

NNC(=O)c1sc2nc(-c3cnccn3)cc(-c3cccs3)c2c1N
inactive: HCT-15 colon 89.9% | HT29 colon 106% | SNB-19 CNS 88.2% | U251 CNS 90% | PC-3 prostate 90.1% | SK-MEL-5 melanoma 97.2% | UACC-62 melanoma 93.7% | LOX IMVI melanoma 83.2% | SK-MEL-28 melanoma 101% | SK-MEL-2 melanoma 102% | EKVX NSCLC 86.8% | SN12C renal 95.5% | UO-31 renal 75.9% | TK-10 renal 118% | ACHN renal 95.4% | CAKI-1 renal 87.6% | A498 renal 79.5% | CCRF-CEM leukemia 62.7% | MOLT-4 leukemia 77%

CCN(CC)CCCC(C)NCC(=O)NC(c1ccc2c(c1)OCO2)c1cc(Cl)c2cccnc2c1O (centres undefined)
inactive: HCT-15 colon 20.6% | HT29 colon 23.6% | SNB-19 CNS 38.1% | U251 CNS 30.2% | PC-3 prostate 20.1% | SK-MEL-28 melanoma 46.5% | SK-MEL-2 melanoma 81.4% | EKVX NSCLC 26% | SN12C renal 38.1% | TK-10 renal 45.6% | ACHN renal 25.2% | CCRF-CEM leukemia 16.5% | MOLT-4 leukemia 20.4%
active: SK-MEL-5 melanoma -77.4% | UACC-62 melanoma -17.6% | LOX IMVI melanoma -30.1% | UO-31 renal 3.38% | CAKI-1 renal 1.43%

O=C(Nc1cc(Cl)cc(Cl)c1)Nc1nc2ccc([N+](=O)[O-])cc2s1
active: HCT-15 colon 2.76% | HT29 colon 5.08% | U251 CNS 6.61% | PC-3 prostate 7.99% | SK-MEL-5 melanoma -76.5% | UACC-62 melanoma -34.1% | SK-MEL-28 melanoma -2.55% | SK-MEL-2 melanoma -22.2% | EKVX NSCLC 6.9% | SN12C renal 2.15% | UO-31 renal 6.95% | TK-10 renal -1.5% | ACHN renal 3.76% | CAKI-1 renal 6.87% | MOLT-4 leukemia 2.31%
inactive: SNB-19 CNS 21.3% | CCRF-CEM leukemia 10.3%

O=C1[C@H]2Cc3c([nH]c4ccccc34)[C@H](c3ccc(Cl)cc3)N2C(=O)CN1C1CCN(Cc2c(Cl)cccc2Cl)CC1
inactive: HCT-15 colon 39.5% | HT29 colon 18.2% | U251 CNS 69.5% | PC-3 prostate 49.3% | SK-MEL-5 melanoma 66.3% | UACC-62 melanoma 88.8% | LOX IMVI melanoma 15.3% | SK-MEL-28 melanoma 98.8% | SK-MEL-2 melanoma 106% | EKVX NSCLC 74.5% | SN12C renal 59.9% | UO-31 renal 48.4% | TK-10 renal 101% | ACHN renal 72.9% | CAKI-1 renal 41.9% | A498 renal 101% | CCRF-CEM leukemia 53.4% | MOLT-4 leukemia 44%

O=C(/C=C1\C=CN(CCCCO)c2ccccc21)n1ccc2ccccc21
inactive: HCT-15 colon 107% | HT29 colon 109% | SNB-19 CNS 94.8% | U251 CNS 102% | PC-3 prostate 107% | SK-MEL-5 melanoma 98.1% | UACC-62 melanoma 87.6% | LOX IMVI melanoma 114% | SK-MEL-28 melanoma 108% | SK-MEL-2 melanoma 101% | EKVX NSCLC 89.6% | SN12C renal 98.7% | UO-31 renal 74.3% | TK-10 renal 117% | ACHN renal 93.7% | CAKI-1 renal 85.7% | CCRF-CEM leukemia 102% | MOLT-4 leukemia 102%

CN(c1ccc(F)cc1)S(=O)(=O)c1ccc(-c2cnc(C3CC3)o2)cc1
inactive: HCT-15 colon 17.9% | HT29 colon 13.9% | SNB-19 CNS 36.9% | U251 CNS 23.3% | PC-3 prostate 17.8% | SK-MEL-5 melanoma 26.8% | UACC-62 melanoma 30.5% | SK-MEL-28 melanoma 56.7% | SK-MEL-2 melanoma 77.6% | EKVX NSCLC 46.9% | SN12C renal 37.3% | UO-31 renal 44.5% | TK-10 renal 91.9% | ACHN renal 43% | CAKI-1 renal 39% | CCRF-CEM leukemia 16.4% | MOLT-4 leukemia 25.6%

O=C(Nc1cccc(Cl)c1)Nc1nc2ccc([N+](=O)[O-])cc2s1
active: HCT-15 colon 1.52% | HT29 colon 4.55% | U251 CNS 5.89% | PC-3 prostate 6.96% | SK-MEL-5 melanoma -75.3% | UACC-62 melanoma -40.2% | SK-MEL-28 melanoma 0.117% | SN12C renal 4.02% | UO-31 renal 7.26% | TK-10 renal -2.79% | ACHN renal 5.59% | CAKI-1 renal 3.38% | CCRF-CEM leukemia 9.48% | MOLT-4 leukemia 2.36%
inactive: SNB-19 CNS 21.2% | EKVX NSCLC 10%
